Results reported in PubChem BioAssay AID651793 (National Center for Advancing Translational Sciences (NCATS), 2012).
Inconclusive results are not listed. Calls of active or inactive are those of the source. Calls come from the whole dose curve; as a rule, active = well fitted inhibition curve with a large enough effect; inconclusive = small, poorly fitted or top-dose-only effect; inactive = flat fitted curve, though single readings scatter.

Test: InCell qHTS Assay for Inhibitors of the mTORC1 Signaling Pathway in WT MEF Cells: Hit Validation
Conditions: WT MEF phospho-rpS6 immunofluorescence, Acumen, 24 h; series mostly up to 38.3 µM
Source text: The mammalian target of rapamycin (mTOR) is an intracellular serine/threonine kinase Aberrant regulation of mTOR signaling plays a causative role in a number of human diseases, including cancer, benign tumors such as lymphangioleiomyomatosis (LAM) and Tuberous Sclerosis Complex (TSC), and metabolic diseases such as diabetes and obesity. This project aims to identify inhibitors of ribosomal protein S6 (rpS6) phosphorylation. The phosphorylation of rpS6 is a key event downstream of mTOR activation. The assay uses a phospho-specific antibody of phospho-rpS6 to detect inhibitors of mTOR activation. Mutations in the Tsc1 and Tsc2 genes are the underlying genetic lesions responsible for TSC, causing constitutive activation of the mTORC1 pathway and leading to profound effects on cell metabolism. Aberrant metabolism in cancer has recently received significant attention as a target to develop therapeutic agents in the treatment of cancer.1 As Tsc2-/- cells have lost the ability to respond to energy and growth factor deprivation, these cells are unable to properly down regulate cellular biosynthetic processes in response to metabolic stress, and are thus extremely sensitive to glucose deprivation-induced death.2 A central goal of this project is to explore the unique cell survival and metabolic properties of cells with Tsc1 or Tsc2 by screening for compounds that selectively target the Tsc2-/- MEFs by screening both Tsc2-/- and WT MEF cell lines. We hope to better understand these aspects of TSC physiology in order to exploit them for therapeutic benefit. NIH Molecular Libraries Probe Production Centers Network [MLPCN] NIH Chemical Genomics Center [NCGC] MLPCN Grant: NS059428 Assay Submitter (PI): Blenis, John; Harvard University
For quantitative high throughput analysis of mTORC1 signaling, we developed a cell-based assay for immuno-fluorescence based detection of rpS6 phosphorylation on the Acumen Explorer that will be used a platform for the primary small molecule screen. Mouse embryonic fibroblasts (MEFs) are cultured in 1536-well plates using DMEM + 10% FBS. Twenty-four hrs after plating, test compounds (solubilized in DMSO) are delivered and incubated with the cells for 24 hrs at 37 degree Celsius. Following the incubation, media with compound is aspirated and the cells are fixed in 4% paraformaldehyde (PFA) containing PBS + 0.2% TX-100. Next, PFA is aspirated, cells are washed two times with PBS plus 0.2% TX-100 and the cells are blocked for 1 hr at room temperature (blocking buffer: LiCOR Blocking Buffer plus 0.2% TX-100). This is followed by aspiration and staining with Alexa-488 conjugated-phospho-rpS6 Ser235/236 antibody for 2 hours at room temperature (Cell Signaling Technology # 4803, 1:50 dilution in blocking buffer). Cells are washed two times with PBS plus 0.2% TX-100, and stained with 10 uM propidium iodide (PI) for 20-25 minutes for cell number measurement (1:500 dilution of Hoescht staining is also added for IN Cell imaging). The plates are scanned on the Acumen Explorer laser scanning instrument (TTP Labtech) using the 488nm laser for simultaneous excitation of the Alexa-488 and PI. The fluorescence emission from the Alexa-488 conjugated rpS6 phospho-235/236 antibody staining is selected using a […] band pass filter. Fluorescence emission from the PI stain is selected using a 575-640 nm band pass filter. The normalized phospho-S6 staining is calculated as the ratio of the integrated Alexa 488 intensity divided by the integrated PI intensity for the single concentration rapamycin control (7.5 nM) and DMSO columns. […] Inhibition of the pathway is defined based on the normalized phospho-S6 intensity in rapamycin treated cells. […]
In the case of `COc1ccccc1Nc1c2c(nc3ccc(NC(=O)c4ccc(N(C)C)cc4)cc13)CCCC2`, the Potency is reported as 5.65 µM (active).
With `Cc1cccc(Nc2nc(Nc3cccc(C)c3)nc(N3CCOCC3)n2)c1` the Potency was 20 µM (active).
With `COc1ccc(/C=C/C(=O)Nc2ccc3nc4c(c(Nc5ccc(OC)c(OC)c5)c3c2)CCCC4)cc1` the Potency was 11.3 µM (active).
In the case of `Cc1c(C(=O)OCCOc2ccccc2)[nH]c2c1C(=O)CC(c1ccccc1Cl)C2` (configuration not stated), the Potency is reported as “inactive”.
In the case of `COc1ccc(OC)c(C2CC(=O)c3c([nH]c(C(=O)OCc4ccc(C)cc4)c3C)C2)c1` (configuration not stated), the Potency is reported as “inactive”.
For `CCOc1ccc(C2CC(=O)c3c([nH]c(C(=O)OCc4ccccc4)c3C)C2)cc1` (configuration not stated), the Potency was “inactive”.
For `CCN1CCN(c2cc(C)c3cc(NC(=O)/C=C/c4ccc(C)cc4)ccc3n2)CC1`, the Potency was “inactive”.
In the case of `CCCOc1ccc(C(=O)Nc2ccc(NC(=O)c3ccccc3)c(C)c2)cc1`, the Potency is reported as 6.34 µM (active).
In the case of `CCCCc1ccc(C(=O)Nc2ccc3nc(N4CCN(CC)CC4)cc(C)c3c2)cc1`, the Potency is reported as 8.95 µM (active).
With `CCN(CC)c1cc(C)c2cc(NC(=O)/C=C/c3cc(OC)c(OC)c(OC)c3)ccc2n1` the Potency was 22.5 µM (active).
With `COc1cc(-c2nc3ncccn3c2Nc2ccc(C)cc2C)ccc1O` the Potency was “inactive”.
In the case of `CCOc1ccc(Nc2nc(Nc3ccc(OCC)cc3)nc(N3CCOCC3)n2)cc1`, the Potency is reported as “inactive”.
In the case of `COc1ccccc1Nc1c2c(nc3ccc(NC(=O)c4cccc(OC)c4OC)cc13)CCCC2`, the Potency is reported as 17.9 µM (active).
With `COc1ccc(Nc2c3c(nc4ccc(NC(=O)/C=C/c5cccc(OC)c5OC)cc24)CCCC3)cc1OC` the Potency was 8.95 µM (active).
In the case of `COc1ccccc1Nc1c2c(nc3ccc(NC(=O)/C=C/c4cc(OC)c(OC)c(OC)c4)cc13)CCCC2`, the Potency is reported as 2.52 µM (active).
For `COc1cc(Nc2nc(-c3ccc(OC)c(OC)c3)nc3ccccc23)cc(OC)c1`, the Potency was “inactive”.
With `COc1cc(NC(=O)c2cccc(F)c2)ccc1NC(=O)c1cc2ccccc2o1` the Potency was 8.95 µM (active).
With `Cc1cc(N2CCCCC2)nc2ccc(NC(=O)/C=C/c3ccccc3OC(C)C)cc12` the Potency was “inactive”.
With `Cc1cc(N2CCN(C)CC2)nc2ccc(NC(=O)c3ccc(C(C)(C)C)cc3)cc12` the Potency was 15.9 µM (active).
For `CCCOc1ccc(C(=O)Nc2ccc(NC(=O)c3ccccc3)c(Br)c2)cc1`, the Potency was 10 µM (active).
With `CCN1CCN(c2cc(C)c3cc(NC(=O)c4cc(OC)cc(OC)c4)ccc3n2)CC1` the Potency was “inactive”.
In the case of `C=CCNC1=C2C[C@@H](C)C[C@H](OC)[C@H](O)[C@@H](C)/C=C(\C)[C@H](OC(N)=O)[C@@H](OC)/C=C\C=C(/C)C(=O)NC(=CC1=O)C2=O`, the Potency is reported as 0.252 µM (active).
In the case of `CCOc1ccc(/C=C/C(=O)Nc2ccc3nc(N(CC)CC)cc(C)c3c2)cc1OC`, the Potency is reported as 10 µM (active).
In the case of `CCN1CCN(c2cc(C)c3cc(NC(=O)c4cccc(Cl)c4)ccc3n2)CC1`, the Potency is reported as “inactive”.
For `CCN1CCN(c2cc(C)c3cc(NC(=O)/C=C/c4ccc(OCCC(C)C)cc4)ccc3n2)CC1`, the Potency was 3.18 µM (active).
For `O=C1CC(c2ccccc2)Cc2[nH]c(=O)c(-c3nc(-c4cccc(Cl)c4)cs3)cc21` (configuration not stated), the Potency was “inactive”.
For `O=C1CC(c2ccccc2)Cc2[nH]c(=O)c(-c3nc(-c4ccc(Cl)cc4)cs3)cc21` (configuration not stated), the Potency was “inactive”.
